# Rows were chosen to be rich in hits. Some 5.7% of all compounds tested hit in one or more screens of this group.
# RORgamma inh: inhibitors of mouse ROR gamma transcriptional activity | P51450 | Drosophila S2 Gal4-RORgamma UAS-luciferase reporter, 20 h | Potency, µM (top dose mostly 53.6 µM), for inactives: at the top dose activity change, negative = inhibition, most hits filed as inhibitors | hit rate 5.4% among 310,000 | AID 2551; also: nearly all actives have a fitted effect of over 60% in size
# Target sequence (P51450 whole entry, looked up, the tested form may be a part): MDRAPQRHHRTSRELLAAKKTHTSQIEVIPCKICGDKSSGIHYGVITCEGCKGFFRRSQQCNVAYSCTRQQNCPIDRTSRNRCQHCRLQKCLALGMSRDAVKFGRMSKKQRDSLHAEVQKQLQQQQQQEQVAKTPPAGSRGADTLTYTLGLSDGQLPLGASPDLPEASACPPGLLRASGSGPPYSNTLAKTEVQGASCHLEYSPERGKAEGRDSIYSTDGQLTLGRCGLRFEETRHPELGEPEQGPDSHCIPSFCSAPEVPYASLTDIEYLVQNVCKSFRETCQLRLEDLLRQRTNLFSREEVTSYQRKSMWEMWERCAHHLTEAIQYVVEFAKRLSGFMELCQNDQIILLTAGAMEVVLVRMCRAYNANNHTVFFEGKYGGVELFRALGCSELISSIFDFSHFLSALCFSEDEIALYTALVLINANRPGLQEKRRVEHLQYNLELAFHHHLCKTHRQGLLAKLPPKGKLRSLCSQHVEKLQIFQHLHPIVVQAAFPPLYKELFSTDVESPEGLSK
#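 Drosophila Schneider cells stably carrying a metallothionein-driven Gal4 DBD–ROR gamma fusion and a UAS-Photinus luciferase reporter were exposed to compound for 1 hr, then induced with copper sulfate (700 uM final) for 20 hr at ambient temperature before luminescence reading.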
# B2AR arrestin: agonists driving beta-arrestin recruitment to human beta2-adrenergic receptor; P07550; beta-arrestin recruitment to beta2AR, cell-based reporter; Potency, µM (doses to about 46.1 µM), without a hit: at the top dose activation, hits mostly activators; hit rate 0.02% among 330,000;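 also: 0% = DMSO controls and full agonism = EC100 isoproterenol or metaproterenol; nearly all actives have a fitted effect of over 65% in size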
# Gal4-VP16 FLuc: counter-screen for ROR gamma inhibitors: Gal4-VP16 reporter | Drosophila S2 Gal4-VP16 UAS-luciferase, luminescence, 20 h | Potency, µM (highest dose often 53.6 µM), for the others: at the top dose activity, negative = inhibition, hits mostly inhibitors | hit rate 3.5% among 310,000 | AID 2546;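 also: Gal4-VP16 expression switched on by copper sulfate through the metallothionein promoter; nearly all actives have a fitted effect of over 50% in size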
# NPSR antag: neuropeptide S receptor (human) antagonism, cAMP; AID 1461; hit rate 1% among 220,000; Potency, µM (titrated, usually from 38.3 µM), inactives show at the top dose activity change, negative = inhibition, actives largely listed as inhibitors; CHO-NPSR cells, cAMP TR-FRET, antagonist mode; Q6W5P4; also: nearly all actives have a fitted effect of over 50% in size
# Numbers without * were called inactive; ? = inconclusive; . = no result shown; [ ] = another dose, or the depositor's remark. Calls follow the shape of the dose curve; as a rule, active = well fitted curve in the direction sought with a large enough effect; inconclusive = small, poorly fitted or top-dose-only effect, or another doubt; inactive = no such curve, though single readings can be large; an effect the other way counts as inactive or inconclusive. Unless noted, % is scaled to controls: 0 for no effect and ±100 for the full control effect; potency is read from the fitted curve at half-maximal effect.
SMILES,RORgamma inh,B2AR arrestin,Gal4-VP16 FLuc,NPSR antag
C=CCn1c(C(O)c2ccccc2)nc2ccccc21 (stereo not drawn),1%,0%,6%,.
O=c1c(-c2cc(F)cc(F)c2)nc2cnc(N3CCOCC3)nc2n1Cc1cccs1,-22%,.,2%,.
Cc1c(C(=O)Nc2cccc([N+](=O)[O-])c2)cnn1-c1ccccc1,?,0%,6%,.
CCOc1cc2[nH]c(=S)n(CC3CCCO3)c(=O)c2cc1OCC (stereo not drawn),11µM*,0%,?,-8%[46.1 µM]
N/C(Cc1ccc(Cl)cc1Cl)=N\OC(=O)c1ccccc1,13µM*,0%,-2%,4%
O=C1NC[C@H](CC2CCCCC2)N(CCc2cccc(F)c2)C1=O,.,1%,.,.
O=C(NNC1=Nc2ccccc2SC1)c1ccc(F)cc1,?,0%,3.5µM*,-1%
C/C(Cc1ccccc1)=N\NC(=O)CNC(=O)c1cccc(Cl)c1,-16%,0%,6%,-11%
COc1ccc(-n2c(C)cc(C(=O)CCl)c2C)cc1,13µM*,4%,?,30%
CCOc1ccc(C2C(C(=O)c3ccc(C)o3)=C(O)C(=O)N2c2nc(C)c(C(=O)OC)s2)cc1 (stereo not drawn),1.1µM*,-1%,-26%,.
Nc1ncnc2c1nc(N1CCCCC1)n2[C@@H]1O[C@@H]2COP(=O)(O)O[C@H]2[C@H]1O,4%,.,0%,.
CCC(=O)N/C(N)=N/c1nc(C)c2cc(C)c(C)cc2n1,1µM*,-1%,3%,12%[7.67 µM]
CC(NC(=O)CCn1c(=S)[nH]c2ccsc2c1=O)c1ccccc1 (stereo not drawn),-25%,0%,-1%,-3%
O=C(O)/C=C/c1ccc([N+](=O)[O-])o1,11µM*,0%,-5%,7%
CC(=O)C1=C(C)NC(SCC(=O)c2ccccc2)=C(C#N)C1c1ccco1 (stereo not drawn),42%,-1%,?,?
O=S(=O)(c1ccc2c(c1)C(=NO)c1cc(S(=O)(=O)N3CCCCC3)ccc1-2)N1CCCCC1,3.5µM*,0%,3.2µM*,2µM*
NC(=O)/C=C\C(=O)Nc1cccc(C(F)(F)F)c1,?,0%,13µM*,3%[46.1 µM]
COc1ccc(OC)c2c1C(=O)c1ccccc1C2=O,6%,-1%,-4%,-5%[46.1 µM]
O=C(Nc1nnc(-c2ccccc2)o1)Nc1ccccc1Cl,40%,-1%,-8%,-9%[46.1 µM]
C[C@]12CC[C@@H]3c4ccc(O)cc4CC[C@H]3[C@@H]1CC[C@H]2O,-35%,.,-13%,.
CN(CCNC(=O)c1cc2c(=O)n(C)c3ccccc3c2n1C)Cc1ccccc1,11µM*,0%,?,-3%[46.1 µM]
CCCC/C=C/[C@H](C)[C@@](C)(COC(=O)c1ccc(Br)cc1)Cc1ccccc1,36%,.,4%,.
S=C(NCCc1cccc(Cl)c1)NC1CCCCC1,4.5µM*,0%,5.6µM*,.
CCN(Cc1ccccc1)S(=O)(=O)c1ccc(C(=O)Nc2nnc(C)o2)cc1,0.56µM*,-1%,0.56µM*,.
CCC(=O)Oc1ccc(C/C(=N\O)c2ccc(O)cc2O)o1,2.2µM*,0%,?,-28%[46.1 µM]
SMILES,RORgamma inh,B2AR arrestin,Gal4-VP16 FLuc,NPSR antag
Cc1cccc(NC(=O)NNC(=O)CCc2ccccc2)c1,?,0%,3%,.
O=C(NC(=S)NNC(=O)c1ccccc1[N+](=O)[O-])c1ccc(Br)cc1,6.3µM*,-1%,6.3µM*,.
O=C(c1cccs1)N1CCc2c([nH]c3ccccc23)C1c1ccccn1 (stereo not drawn),3%,-1%,-9%,?
Cc1nc2ccccn2c1C(=O)N/N=C/c1ccccc1[N+](=O)[O-],-8%,0%,-2%,-9%[46.1 µM]
CC(=O)Nc1ccc(S(=O)(=O)N(C)Cc2ccccc2)cc1,?,0%,25%,2%
CC(=O)c1cccc(N2C(=O)CC(N3CCN(S(=O)(=O)c4ccc(Cl)cc4)CC3)C2=O)c1 (stereo not drawn),.,0%,.,.
Cc1ccc(NC(=S)N2CCCCC2CO)cc1C (stereo not drawn),7.9µM*,0%,?,-8%
CC(=O)OC1COC(n2c(O)c(N=NC(N)=S)c3ccccc32)C(OC(C)=O)C1OC(C)=O (stereo not drawn),6.3µM*,0%,10µM*,.
CCCc1cc(SCC(=O)Nc2c(C)n(C)n(-c3ccccc3)c2=O)n2c(nc3ccccc32)c1C#N,?,3.5µM*,-5%,10%[46.1 µM]

# Assay outcomes as filed in PubChem.
